Source: PubChem BioAssay (EPA / NIEHS)
“And” between values parts separate entries of the source, which are not always exact repeats. Identical values can stand only once. Inconclusive results are not listed. The source made the active and inactive calls. How the source made its calls, unless noted: active means hit-call score of the fitted dose curve at least 0.9, where 1 is the maximum; inactive means score below 0.9.

Columns and labels:
[1] = CCTE_Shafer_MEA_acute_cross_correlation_area: CCTE's Neural Acute Assay for Area of Cross Correlation, Shafer Lab (AID 2284024);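 further: area under pooled inter-electrode spike cross-correlation near zero lag as percent change from own baseline; curves fitted for loss of cross-correlation area so actives lower synchrony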
Procedure, shortened: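 Plates equilibrated 20 min at 37 C, then 40 min baseline was recorded, compound was added (0.03-40 uM), and a further 40 min was recorded. Wells needed ≥10 active electrodes (≥5 spikes/min) on exposure day.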

[2] = CCTE_Shafer_MEA_acute_cross_correlation_HWHM: CCTE's Neural Acute Assay for Cross Correlation at Half Width at Half Maximum, Shafer Lab (AID 2284026);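 further: percent change per well from pre-dose baseline in spike cross-correlogram half width; hits are a decrease in cross-correlogram half width relative to DMSO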
Procedure, shortened: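 Rat cortical neuron cultures on microelectrode arrays were equilibrated 20 min at 37 C, recorded 40 min at baseline, then 40 min after compound addition (0.03-40 uM, ≥3 wells). Spikes were detected at 8x rms noise after 300-5000 Hz band-pass filtering.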

[3] = CCTE_Shafer_MEA_acute_synchrony_index: CCTE's Neural Acute Assay for Synchrony, Shafer Lab (AID 2284027);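 further: fitted for loss of signal so actives lower synchrony relative to DMSO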
Procedure, shortened: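 Readout is percent change in the unitless network synchrony index (0 low, 1 high) between a 40-min baseline and a 40-min recording in compound. Cultures were primary rat cortical neurons on MEAs, treated at 0.03-40 uM on DIV 13 or 15.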

[4] = biological target: Estrogen receptor (Homo sapiens) (UniProt P03372); experiment: CCTE_Deisenroth_AIME_384WELL_LUC_Active: CCTE's 384-well Estrogen Receptor Transactivation Assay with AIME metabolic competence (ERTA luciferase; metabolism positive), Deisenroth Lab (AID 2284030; active means hit-call score of the fitted dose curve at least 0.9, where 1 is the maximum)
Estrogen receptor (Homo sapiens), sequence (P03372 whole entry, looked up): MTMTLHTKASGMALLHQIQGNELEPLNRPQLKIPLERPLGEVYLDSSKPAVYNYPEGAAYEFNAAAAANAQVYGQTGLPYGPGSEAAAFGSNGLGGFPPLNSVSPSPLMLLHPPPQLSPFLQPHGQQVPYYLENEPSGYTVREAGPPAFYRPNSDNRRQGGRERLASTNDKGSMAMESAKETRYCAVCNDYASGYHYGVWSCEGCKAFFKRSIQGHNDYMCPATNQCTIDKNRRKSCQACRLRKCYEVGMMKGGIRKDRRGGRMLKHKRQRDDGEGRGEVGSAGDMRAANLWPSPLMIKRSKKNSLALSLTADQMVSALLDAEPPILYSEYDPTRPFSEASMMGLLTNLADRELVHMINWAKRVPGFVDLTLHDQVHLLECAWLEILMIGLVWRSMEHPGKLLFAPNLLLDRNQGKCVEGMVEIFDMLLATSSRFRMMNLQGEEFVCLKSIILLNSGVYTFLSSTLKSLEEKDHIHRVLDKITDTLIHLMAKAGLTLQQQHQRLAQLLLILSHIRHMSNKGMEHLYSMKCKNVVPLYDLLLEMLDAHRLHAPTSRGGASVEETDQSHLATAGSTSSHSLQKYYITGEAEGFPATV
Procedure, shortened: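 AIME metabolism-positive mode: chemicals 0.002 - 200 uM, 2 h with alginate-bound PB/BNF-induced rat S9 → medium to VM7Luc4E2 ERTA, 24 h → luciferase. Positive fit vs 17beta-estradiol; n=4 typical.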

[5] = CCTE_Deisenroth_AIME_384WELL_CTox_Active: Cytotoxicity Assessment (CTOX) in CCTE's 384-well Estrogen Receptor Transactivation Assay with AIME metabolic competence (metabolism positive), Deisenroth Lab (AID 2284037; active means hit-call score of the fitted dose curve at least 0.9, where 1 is the maximum;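 further: activity means signal loss indicating cell death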)
Procedure, shortened: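 Chemicals pre-incubated 2 hours with alginate-immobilised phenobarbital/beta-naphthoflavone-induced male Sprague Dawley rat liver S9, then conditioned medium applied 24 hour to VM7Luc4E2 cells. Viability by fluorogenic protease substrate; 10-point series 0.002 - 200 uM.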

[6] = biological target: Estrogen receptor (Homo sapiens) (UniProt P03372); experiment: CCTE_Deisenroth_AIME_384WELL_LUC_Inactive: CCTE's 384-well Estrogen Receptor Transactivation Assay without AIME metabolic competence (ERTA luciferase; metabolism negative), Deisenroth Lab (AID 2284038; active means hit-call score of the fitted dose curve at least 0.9, where 1 is the maximum;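 further: VM7Luc4E2 breast cells given medium preincubated 2 h with S9-free microspheres; hits raise estrogen receptor luciferase signal so potencies reflect agonists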)
Procedure, shortened: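 Metabolism-negative mode: chemicals (10-point, 0.002–200 uM) held 2 h with alginate-water microspheres, then conditioned medium applied to VM7Luc4E2 cells for 24 h. Luciferase induction referenced to 17beta-estradiol.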

[7] = CCTE_Shafer_MEA_dev_per_burst_spike_percent: CCTE's Neural Network Formation Assay for Percent of Spikes in a Burst, Shafer Lab (AID 2284032);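 on AC50: fitted as a decrease in burst spike percentage below DMSO baseline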
Procedure, shortened: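 Rat primary cortical neurons on 16-electrode MEA wells, dosed from plating day 0 for 12 days with renewal on DIV 5 and 9; spikes-in-bursts percentage averaged over bursting electrodes, collapsed as AUC across days 5, 7, 9, 12; loss direction versus DMSO.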

[8] = biological target: Estrogen receptor (Homo sapiens) (UniProt P03372); experiment: CCTE_Deisenroth_AIME_96WELL_LUC_Inactive: CCTE's 96-well Estrogen Receptor Transactivation Assay without AIME metabolic competence (ERTA luciferase; metabolism negative), Deisenroth Lab (AID 2284025; active means hit-call score of the fitted dose curve at least 0.9, where 1 is the maximum)
Procedure, shortened: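 VM7Luc4E2 breast cells, luciferase read 24 h after dosing with medium pre-incubated 2 h on alginate-water lids (metabolism negative). 10-point series 0.002–200 uM, single technical replicate, n≥4; fit relative to 17beta-estradiol.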

[9] = CCTE_Deisenroth_AIME_96WELL_CTox_Active: Cytotoxicity Assessment (CTOX) in CCTE's 96-well Estrogen Receptor Transactivation Assay with AIME metabolic competence (metabolism positive), Deisenroth Lab (AID 2284028; active means hit-call score of the fitted dose curve at least 0.9, where 1 is the maximum)
Procedure, shortened: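 Chemicals (0.002–200 uM) were first incubated 2 h with alginate-immobilized phenobarbital/beta-naphthoflavone-induced male rat liver S9; conditioned medium then went onto VM7Luc4E2 cells for 24 h, with viability read by protease-substrate fluorescence, fitted bidirectionally.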

[10] = CCTE_Deisenroth_AIME_96WELL_CTox_Inactive: Cytotoxicity Assessment (CTOX) in CCTE's 96-well Estrogen Receptor Transactivation Assay without AIME metabolic competence (metabolism negative), Deisenroth Lab (AID 2284029; active means hit-call score of the fitted dose curve at least 0.9, where 1 is the maximum)
Protocol: CCTE_Deisenroth_AIME_96WELL (AIME metabolism assay) is a cell-based, single-readout assay that uses VM7Luc4E2, a human mammary gland/breast cell line, with measurements taken at 24 hour after chemical dosing in a 96-well plate.CCTE_Deisenroth_AIME_96WELL_CTox_Inactive is one of four assay components measured or calculated from the CCTE_Deisenroth_AIME_96WELL assay. It is designed to make measurements of a protease substrate, a type of viability indicator, as detected with substrate cleavage to a fluorescent probe in living cells.CCTE_Deisenroth_AIME_96WELL_CTox_Inactive is a component of the CCTE_Deisenroth_AIME_96WELL assay that measures the effect of retroftting the VM7Luc ERTA assay with the Alginate Immobolization of Metabolic Enzymes (AIME) metabolism method. AIME is optimized to impart phase I hepatic metabolism using phenobarbital/beta-naphthoflavone induced hepatic S9 from male Sprague Dawley rats. Parent chemicals are incubated for 2 hours in the AIME assay prior to transfer to the VM7Luc ERTA assay plate. […] This endpoint evaluates cytotoxicity in metabolism negative mode. Using a type of flourescent probe in VM7Luc cells, loss-of-signal activity can be used to understand loss of viability. This assay endpoint, CCTE_Deisenroth_AIME_96WELL_CTox_Inactive, was analyzed with bidirectional fitting in the ERTA assay. […]

Measured: AC50

CCCc1ccccc1
inactive: [1] | [2] | [3] | [4] | [5] | [6]

OC(CCl)CCl
inactive: [1] | [2] | [3]

COc1cc2c(c(OC)c1OC)-c1ccc(OC)c(=O)cc1[C@@H](NC(C)=O)CC2
active: [7] 28.5 nM | [5] 19.8 µM
inactive: [1] | [2] | [3] | [4] | [6]

CCCCC(CC)C(=O)OCCOCCOCCOC(=O)C(CC)CCCC (stereo unspecified)
inactive: [1] | [2] | [3] | [4] | [6]

CCCCCOC(C)=O
inactive: [4] | [5] | [6]

CCN(CC)C(=S)SSC(=S)N(CC)CC
active: [7] 143 nM and 47.8 nM
inactive: [8] | [9] | [10] | [4] | [5]

c1ccc2c(c1)-c1cccc3c1c-2cc1ccccc13
inactive: [4] | [7] | [5] | [6]

Cc1ncc([C@@H](CCCCCCc2ccc3c(n2)NCCC3)CC(=O)O)cn1
inactive: [1] | [2] | [3]

c1ccc2cc3ccccc3cc2c1
inactive: [2] | [3] | [7]
active: [1] 0.00687 µM

CCCCCCCC/C=C\CCCCCCCC(=O)OC[C@@H](O)[C@H]1OC[C@H](O)[C@H]1O
inactive: [1] | [2] | [3]

COCc1nnc(-c2ccc[n+]([O-])c2)n1-c1c(Cl)c(Cl)cc2[nH]c(=O)c(=O)[nH]c12
active: [2] 8.51 µM | [3] 14.7 µM
inactive: [1]

Cn1c(=O)c2[nH]cnc2n(C)c1=O
inactive: [1] | [2] | [3]

CC(C)CCCCCCOC(=O)C1CCCCC1C(=O)OCCCCCCC(C)C (stereo unspecified)
inactive: [4] | [5] | [6]

O=S(=O)(O)c1ccc(N=Nc2c(O)ccc3cc(S(=O)(=O)O)ccc23)cc1
inactive: [1] | [2] | [3]

OCCOCCOCCO
inactive: [4] | [5] | [6]

OCc1ccccc1
inactive: [1] | [2] | [3] | [4] | [5] | [6]

c1ccc(C(O[C@@H]2CCCN(CCc3ccc4c(c3)OCO4)C2)c2ccccc2)cc1
active: [4] 29.1 µM
inactive: [1] | [2] | [3] | [5] | [6]
